Out of some 420,000 compounds screened, about 64,000 (15%) were called active. Another 27% or so got no clear call; they are omitted. These entries were drawn from the full list. Unmarked numbers belong to inactive results. Calls come from the whole dose curve; as a rule, active = well fitted inhibition curve with a large enough effect; inconclusive = small, poorly fitted or top-dose-only effect; inactive = flat fitted curve, though single readings scatter.

These results are taken from PubChem BioAssay AID686978 (National Center for Advancing Translational Sciences (NCATS), 2013).
% is set by controls: 0 for no effect and ±100 for the full control effect; potency is the fitted concentration of half-maximal effect.

This experiment can be described thus: qHTS for Inhibitors of human tyrosyl-DNA phosphodiesterase 1 (TDP1): qHTS in cells in absence of CPT. Note: nearly all actives have a fitted effect of over 55% in size. The settings on record: DT40 Tdp1-/- hTDP1 cells, no CPT, ATP luminescence, 48 h; activity change, negative = growth inhibition: at 46.2 µM (top of the series). The gist of the method: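 A cellular qHTS used chicken DT40 cells lacking endogenous Tdp1 but carrying stably transfected human TDP1. Compounds were applied without camptothecin, and cell growth kinetics were judged by ATP-dependent luminescence after ≥48 hr.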
In the case of `N#CCCN1CCN(S(=O)(=O)c2ccc(S(=O)(=O)NC3CC3)cc2)CC1`, the “activity change, negative = growth inhibition” value is 3.76%.
Take `Cc1ccc2c(c1)NCC(C(=O)NC1CCC(C)CC1)O2` (stereo not drawn): the “activity change, negative = growth inhibition” value was 6.84%.
Regarding `CCN(CC)C(=O)C(C)N1c2cccc3cccc(c23)S1(=O)=O` (stereo not drawn), the Potency is 16.4 µM (active).
On to `O=C(NC1=NCCS1)c1ccc(Cl)s1`, for which the “activity change, negative = growth inhibition” value is 3.11%.
`COc1ccc(C2NC(=O)C(=O)/C2=C(\O)c2ccc(Cl)cc2)cc1OC` (stereo not drawn): the “activity change, negative = growth inhibition” value was -6.54%.
Turning to `O=C(Nn1cnc2ccccc2c1=O)c1ccc(F)cc1Cl`, the “activity change, negative = growth inhibition” value was -25.1%.
For `Cc1cccc(S(=O)(=O)N(C)C[C@@H]2OCc3cnnn3CCCC(=O)N([C@H](C)CO)C[C@@H]2C)c1`, the “activity change, negative = growth inhibition” value is -24.7%.
Take `Cc1noc(COc2ccccc2OCc2onc(C)c2Cl)c1Cl`: the “activity change, negative = growth inhibition” value was -14.2%.
Turning to `COc1ccc(NC(=O)[C@H](NC(=O)[C@@H]2Cc3ccccc3CN2)c2ccccc2)cc1`, the “activity change, negative = growth inhibition” value was 8.27%.
The same measure, in the same setting: the result for `Cc1nc2ccccn2c(=O)c1NC(=O)c1c(F)cccc1F` reads -16.3%.
For `O=C(NNC(=O)c1cccc(S(=O)(=O)Nc2ccc(Cl)cc2)c1)c1ccc(=O)[nH]c1`, the “activity change, negative = growth inhibition” value is 27.3%.
Same read-out and setting: the result for `CN1CCC(=NNC(=O)CN(c2cccc(Cl)c2)S(C)(=O)=O)CC1` reads -7.27%.
Regarding `O=C(NCc1cccnc1)c1ccc(CS(=O)(=O)c2ccc(Br)cc2)o1`, the Potency is 14.6 µM (active).
As for `COCCn1c(=O)c(CCc2ccccc2)nc2cncnc21`, the “activity change, negative = growth inhibition” value was 22.6%.
The same measure, in the same setting: the result for `O=C(NCC(=O)N(CC1CCCO1)C(C(=O)NC1CCCCC1)c1ccccc1)c1ccco1` (stereo not drawn) reads -2.93%; that for `Cc1cc(N2CCN(C)CC2)nc2ccc(NC(=S)N3CCOCC3)cc12`, -13.7%.
On to `Cc1cc(N/N=C\c2ccc(Br)cc2)nc(-n2nc(C)cc2C)n1`, for which the Potency was 2.91 µM (active).
As for `CCOC(=O)N1CCN(S(=O)(=O)N2CCCC(C(=O)NCCCN3CCC(C)CC3)C2)CC1` (stereo not drawn), the “activity change, negative = growth inhibition” value is 21.8%.
In the case of `Cc1cc(=O)[nH]c(SCC(=O)N2c3ccccc3CC2C)n1` (stereo not drawn), the “activity change, negative = growth inhibition” value was -13.5%.
As to `CC[C@]12c3[nH]c4cc(CCC(=O)N(C)C)ccc4c3CCN1C(=O)[C@@H](CC(=O)NCCCn1ccnc1)C[C@@H]2C(=O)N1CCN(C(=O)C2CC2)CC1`, the “activity change, negative = growth inhibition” value was 0.652%.
For the compound `O=C(NC1CC(=O)N(c2ccccc2)C1)c1ccco1` (stereo not drawn), the “activity change, negative = growth inhibition” value is 2.8%.
In the case of `CC(C)C[C@H]1CN=C(Nc2ccccc2)N1CC1CCCCC1`, the Potency is 16.4 µM (active).
As for `COC(=O)C[C@H]1C=C[C@H](NC(=O)c2ccc(F)cc2)[C@@H](CO)O1`, the “activity change, negative = growth inhibition” value was -16.8%.
In the case of `CC(C)Cn1cc(-c2cncc3nccn23)cn1`, the “activity change, negative = growth inhibition” value was -11.4%.
As to `CCOc1ccc(C(=O)NC(=S)Nc2ccc(N3CCOCC3)c(Cl)c2)cc1[N+](=O)[O-]`, the Potency was 8.2 µM (active).
`Cc1cc(C)cc(OCC(=O)Nc2cc(NC(=O)COc3cc(C)cc(C)c3)cc(C(=O)O)c2)c1`: the “activity change, negative = growth inhibition” value is -27.8%.
Consider `Cc1cccc(N2CC(C)Cn3c2nc2c3c(=O)n(CC(=O)OCc3ccccc3)c(=O)n2C)c1` (stereo not drawn), for which the Potency was 13 µM (active).
With `CN(C)CCCNC(=S)N1CCC(c2nc3ccccc3[nH]2)CC1`, the “activity change, negative = growth inhibition” value was 10.9%.
